# Data reported in PubChem BioAssay AID837 (The Scripps Research Institute Molecular Screening Center, 2007).
# Calls of active or inactive are those of the source.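 Rule for the calls: active = relative FRET score above 0.01, or acceptor fluorescence over 30% below the sample-well median; inactive = the rest.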
# Target: Protein Rev (Human immunodeficiency virus type 1 group M subtype B (isolate WMJ22)) (UniProt P05866)
# Assay: disruptors of Rev peptide-RRE RNA complex – biochemical, FRET, acceptor and relative FRET calls, confirmation (AID 837);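 note: relative FRET combines rise in Cy5 acceptor with fall in fluorescein donor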
# Details: Fl-Rev peptide / Cy5-RRE RNA FRET, 1536-well; at 8 µM
# Sequence of Protein Rev (Human immunodeficiency virus type 1 group M subtype B (isolate WMJ22)) (P05866 whole entry, looked up): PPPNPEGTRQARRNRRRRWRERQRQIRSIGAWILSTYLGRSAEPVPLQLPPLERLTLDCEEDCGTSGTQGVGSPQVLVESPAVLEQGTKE
row,Compound,outcome
1,OC(CNC1CCCC1)COc1c(F)cc(Br)cc1F (stereo not given),inactive
2,O=C(NCc1cccs1)c1cc2c(s1)CCCC2,inactive
3,CCN(N=Nc1cccc([N+](=O)[O-])c1)c1cccc([N+](=O)[O-])c1,inactive
4,CCc1nnc(NC(=O)c2ccc3c(c2)C(=O)N(C(C)(C)C)C3=O)s1,inactive
5,NCCCCCc1nnc(SCc2ccccc2Cl)o1,inactive
6,CCCN1C2=NCCN2c2cc(C)c(C)cc21,inactive
7,Cc1cc(Cl)c(OCCCNCc2ccccc2)c(Br)c1,inactive
8,Cc1cccc(N2C(N)=NC(N)=NC23CCCCC3)c1,inactive
9,OC(COc1ccc2cc(Br)ccc2c1)CN1CCCC1 (stereo not given),inactive
10,COc1ccc(C2N=C(N)N=C(N)N2c2ccc(C)cc2)cc1 (stereo not given),active
11,C=CCn1c(=N)n(CC(O)COc2ccc(OC)cc2)c2ccccc21 (stereo not given),inactive
12,CN=C1c2cc3cc(OC)ccc3n2CCN1Cc1ccccc1,inactive
13,O=C(NCCCO)Nc1ccc2nc(-c3ccco3)c(-c3ccco3)nc2c1,inactive
14,COc1cc2[nH]c(=O)c(C(=O)NCCCN3CCCCC3)c(O)c2cc1OC,inactive
15,COc1cccc(Nc2nc(NCC3CCCO3)c3ccccc3n2)c1 (stereo not given),inactive
16,CCOc1ccc2nc3ccc4[nH]onc4c3c2c1,inactive
17,O=C(N/N=C/c1ccc(F)cc1)c1cc(-c2ccco2)nc2ccccc12,active; quenches the donor
18,CCCCNCCCOc1cccc(Cl)c1Cl,inactive
19,CCOC(=O)c1cn2nc(-c3ccc(OCC)cc3)cc2nc1C1CCN(C(=O)OC(C)(C)C)CC1,inactive
20,CN=C1c2c(-c3ccccc3)c3cc(OC)ccc3n2CCN1C,inactive

row,Compound,outcome
1,CCOC(=O)[C@@H]1CCNC[C@@H]1c1ccccc1,inactive
2,O=c1nc(N2CCCC2)nc(Nc2ccccc2)[nH]1,inactive
3,CCCCN1CCc2c1nc1ccc(Br)cc1c2N,inactive
4,COc1cccc(OC)c1-c1nn2c(-c3cc(-c4ccccc4)n[nH]3)nnc2s1,active
5,COc1ccc(CSc2nnc(C)n2N)cc1,inactive
6,CCn1c(=N)n(CCOc2ccc(OC)cc2)c2ccccc21,inactive
7,C/C=C/c1ccc(OCCCNC2CCCC2)c(OC)c1,inactive
8,O=C(Nc1nccs1)c1cc2c(s1)-c1ccccc1OC2,inactive
9,CCN(CC)CCCNC(=O)c1cc(-c2ccc(Cl)cc2)on1,inactive
10,c1ccc(COc2ccc(OCCCCN3CCCCC3)cc2)cc1,inactive
11,CCCCOc1ccc(NC2=NC3(CCCCC3)N=C(N)N2)cc1,inactive
12,CCCCCCC1CC(CSC(=N)N)OC1=O (stereo not given),inactive
13,C=CCn1c(=O)c(C(=O)NCCNCC)c(O)c2ccccc21,inactive
14,CCN(CC)CCn1c(=N)n(CCOc2ccccc2)c2ccccc21,inactive
15,CCN(CC)CCNC1=NCCn2c1cc1cc(OC)ccc12,active
16,CCC1=NNc2cccc3c(OC)ccc1c23,inactive
17,CC(C)(c1ccccc1)c1ccc(OCCCNCCO)cc1,inactive
18,Nc1cccc2nc3ccccc3cc12,inactive
19,CC1=NOC(=O)/C1=C/c1ccc(N(C)C)cc1,active; fluoresces like the donor
20,OC(CN1C2=NCCCN2c2ccccc21)c1ccc(Br)cc1 (stereo not given),inactive
